Measured values published in PubChem BioAssay AID1159580 (chemical genetic matrix, 2015).
“And” between values parts separate entries of the source, which are not always exact repeats. Equal entries are not always repeated. About 2,000 (36%) of roughly 5,500 compounds were called active. Inconclusive results (about 18%) are left out. Rule as the data show it: active = normalized growth mostly below about 0.91 (no sharp cut-off); inconclusive = no clear call, values can overlap the other calls; inactive = mostly above about 0.92. The list shows a part of the results.

Experiment: chemical genetic growth profiling, strain panel (AID 1159580);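 also: tested at 20 µM; growth read once vehicle control cultures reached saturation at 30 °C; 1 = growth at the plate median or of vehicle wells; lower values mean less growth of the strain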
Conditions: S. cerevisiae deletion strains, growth OD
[1] = locus YMR263W, strain SAP30, stronger effect = lower value
[2] = locus YMR307W, strain GAS1, stronger effect = lower value

Measured: normalized growth

O=C1c2cccc(O)c2C(=O)c2c(O)cccc21
active: locus YAL013W, strain DEP1, stronger effect = lower value 0.799 | locus YAL021C, strain ccr4, stronger effect = lower value 0.837 | locus YAL026C, strain drs2, stronger effect = lower value 0.823 | locus YBR009C, strain hhf1, stronger effect = lower value 0.821 | locus YBR021W, strain FUR4, stronger effect = lower value 1.18 [resistant] | locus YBR023C, strain chs3, stronger effect = lower value 0.909 | locus YBR229C, strain ROT2, stronger effect = lower value 0.898 | locus YBR231C, strain swc5, stronger effect = lower value 0.733 | locus YBR279W, strain paf1, stronger effect = lower value 0.905 | locus YCL016C, strain dcc1, stronger effect = lower value 0.77 | locus YCL029C, strain bik1, stronger effect = lower value 0.808 | locus YDL005C, strain med2, stronger effect = lower value 0.167 | locus YDL035C, strain GPR1, stronger effect = lower value 0.703 | locus YDL074C, strain BRE1, stronger effect = lower value 0.658 | locus YDL101C, strain DUN1, stronger effect = lower value 0.616 | locus YDL185W, strain tfp1, stronger effect = lower value 0.789 | locus YDL192W, strain arf1, stronger effect = lower value 0.628 | locus YDR069C, strain doa4, stronger effect = lower value 0.768 | locus YDR101C, strain arx1, stronger effect = lower value 0.745 | locus YDR137W, strain rgp1, stronger effect = lower value 0.268 | locus YDR150W, strain NUM1, stronger effect = lower value 0.861 | locus YDR159W, strain sac3, stronger effect = lower value 0.705 | locus YDR162C, strain NBP2, stronger effect = lower value 0.344 | locus YDR195W, strain ref2 1.22 [resistant] | locus YDR318W, strain mcm21, stronger effect = lower value 0.772 | locus YDR334W, strain swr1, stronger effect = lower value 0.831 | locus YDR335W, strain msn5, stronger effect = lower value 0.85 | locus YDR388W, stronger effect = lower value 0.728 | locus YDR392W, strain spt3, stronger effect = lower value 0.64 | locus YDR502C, strain sam2, stronger effect = lower value 0.673 | locus YEL003W, strain gim4, stronger effect = lower value 0.834 | locus YEL061C, strain CIN8, stronger effect = lower value 0.747 | locus YER015W, strain faa2, stronger effect = lower value 0.911 | locus YER016W, strain bim1, stronger effect = lower value 0.864 | locus YER110C, stronger effect = lower value 0.885 | locus YER155C, strain BEM2 (second series), stronger effect = lower value 0.806 | locus YER155C, strain BEM2, stronger effect = lower value 0.835 | locus YER167W, strain BCK2, stronger effect = lower value 0.77 | locus YFR010W, strain ubp6, stronger effect = lower value 0.862 | locus YGL078C, strain dbp3, stronger effect = lower value 0.874 | locus YGL086W, strain mad1, stronger effect = lower value 0.781 | locus YGL167C, strain pmr1, stronger effect = lower value 0.612 | locus YGL240W, strain doc1, stronger effect = lower value 0.886 | locus YGL248W, strain PDE1, stronger effect = lower value 0.685 | locus YGL253W, strain hxk2, stronger effect = lower value 0.79 | locus YGR078C, strain PAC10, stronger effect = lower value 0.669 | locus YGR135W, strain pre9, stronger effect = lower value 0.698 | locus YGR252W, strain gcn5, stronger effect = lower value 0.625 | locus YHR013C, strain ard1, stronger effect = lower value 0.701 | locus YHR027C, strain rpn1, stronger effect = lower value 0.81 | locus YHR079C, strain IRE1 (second series), stronger effect = lower value 0.915 | locus YHR129C, strain ARP1, stronger effect = lower value 0.777 | locus YHR142W, strain chs7, stronger effect = lower value 0.857 | locus YHR200W, strain rpn10, stronger effect = lower value 0.732 | locus YIL066C, strain RNR3, stronger effect = lower value 0.59 | locus YIL125W, strain kgd1, stronger effect = lower value 0.872 | locus YIR030C, strain dcg1, stronger effect = lower value 0.896 | locus YJL095W, strain BCK1 (second series), stronger effect = lower value 0.878 | locus YJL095W, strain BCK1, stronger effect = lower value 0.379 and 0.881 | locus YJL115W, strain asf1, stronger effect = lower value 0.819 | locus YJL164C, strain tpk1, stronger effect = lower value 0.833 | locus YJL166W, strain qcr8, stronger effect = lower value 0.812 | locus YJL168C, strain set2, stronger effect = lower value 0.927 | locus YJL187C, strain SWE1 (second series), stronger effect = lower value 0.611 | locus YJL187C, strain SWE1, stronger effect = lower value 0.914 | locus YJR043C, strain POL32, stronger effect = lower value 0.767 | locus YJR066W, strain TOR1, stronger effect = lower value 0.796 | locus YKL009W, strain mrt4, stronger effect = lower value 0.844 | locus YKL160W, strain elf1, stronger effect = lower value 0.835 | locus YKL190W, strain CNB1, stronger effect = lower value 0.697 | locus YKR001C, strain vps1, stronger effect = lower value 0.405 | locus YLR027C, strain aat2, stronger effect = lower value 0.878 | locus YLR039C, strain RIC1, stronger effect = lower value 0.178 | locus YLR058C, strain SHM2, stronger effect = lower value 0.684 | locus YLR221C, strain rsa3, stronger effect = lower value 0.856 | locus YLR258W, strain gsy2, stronger effect = lower value 0.909 | locus YLR262C, strain YPT6 (second series), stronger effect = lower value 0.406 | locus YLR262C, strain YPT6, stronger effect = lower value 0.24 | locus YLR268W, strain sec22, stronger effect = lower value 0.606 | locus YLR320W, strain mms22, stronger effect = lower value 0.435 | locus YLR330W, strain CHS5, stronger effect = lower value 0.688 | locus YLR371W, strain rom2, stronger effect = lower value 0.789 | locus YLR418C, strain cdc73, stronger effect = lower value 0.401 | locus YML016C, strain PPZ1, stronger effect = lower value 0.82 | locus YML032C, strain rad52, stronger effect = lower value 0.291 | locus YML120C, strain ndi1, stronger effect = lower value 0.866 | locus YML124C, strain tub3, stronger effect = lower value 0.802 | locus YMR058W, strain fet3, stronger effect = lower value 0.747 | locus YMR078C, strain ctf18, stronger effect = lower value 0.841 | locus YMR223W, strain ubp8, stronger effect = lower value 0.668 | locus YMR231W, strain pep5, stronger effect = lower value 0.882 | [1] 0.756 | locus YNL067W, strain RPL9B, stronger effect = lower value 0.699 | locus YNL071W, strain lat1, stronger effect = lower value 0.831 | locus YNL128W, strain TEP1, stronger effect = lower value 0.638 | locus YNL153C, strain GIM3, stronger effect = lower value 0.568 | locus YNL209W, strain ssb2, stronger effect = lower value 0.879 | locus YNL233W, strain BNI4, stronger effect = lower value 0.729 | locus YNL248C, strain rpa49, stronger effect = lower value 0.55 | locus YNL250W, strain rad50, stronger effect = lower value 0.463 | locus YNL271C, strain bni1, stronger effect = lower value 0.847 | locus YNL298W, strain CLA4, stronger effect = lower value 0.823 | locus YNL307C, strain MCK1, stronger effect = lower value 0.669 | locus YNL322C, strain KRE1, stronger effect = lower value 0.803 | locus YNR052C, strain pop2, stronger effect = lower value 0.59 | locus YOL147C, strain pex11, stronger effect = lower value 0.749 | locus YOR001W, strain rrp6, stronger effect = lower value 0.855 | locus YOR061W, strain CKA2, stronger effect = lower value 0.847 | locus YOR069W, strain VPS5, stronger effect = lower value 0.79 | locus YOR070C, strain gyp1, stronger effect = lower value 0.874 | locus YOR083W, strain WHI5, stronger effect = lower value 0.793 | locus YOR106W, strain vam3, stronger effect = lower value 0.577 | locus YOR136W, strain idh2, stronger effect = lower value 0.845 | locus YOR144C, strain elg1, stronger effect = lower value 0.886 | locus YOR184W, strain ser1, stronger effect = lower value 0.375 | locus YOR270C, strain vph1, stronger effect = lower value 0.364 | locus YOR290C, strain snf2, stronger effect = lower value 0.796 | locus YPL051W, strain arl3, stronger effect = lower value 0.737 | locus YPL106C, strain sse1, stronger effect = lower value 0.705 | locus YPL240C, strain hsp82, stronger effect = lower value 0.909 | locus YPL241C, strain CIN2, stronger effect = lower value 0.847 | locus YPR163C, strain tif3, stronger effect = lower value 0.775 | locus YPR167C, strain met16, stronger effect = lower value 0.851 | strain wtn01, stronger effect = lower value 0.752
inactive: locus YAL030W, strain snc1, stronger effect = lower value 0.935 | locus YBL061C, strain skt5, stronger effect = lower value 0.929 | locus YBR171W, strain sec66, stronger effect = lower value 0.939 | locus YCL011C, strain gbp2, stronger effect = lower value 0.928 | locus YCL061C, strain MRC1, stronger effect = lower value 0.928 | locus YCL069W, strain vba3, stronger effect = lower value 0.951 | locus YCR088W, strain abp1, stronger effect = lower value 0.97 | locus YDL040C, strain nat1, stronger effect = lower value 0.952 | locus YDR001C, strain nth1, stronger effect = lower value 0.977 | locus YDR297W, strain sur2, stronger effect = lower value 0.949 | locus YEL037C, strain rad23, stronger effect = lower value 0.936 | locus YEL061C, strain CIN8 (second series), stronger effect = lower value 0.957 | locus YER111C, strain swi4, stronger effect = lower value 0.956 | locus YGL173C, strain kem1, stronger effect = lower value 0.947 | locus YGL227W, strain vid30, stronger effect = lower value 0.994 | locus YHR079C, strain IRE1, stronger effect = lower value 0.899 | locus YHR094C, strain hxt1, stronger effect = lower value 0.95 | locus YIL073C, strain SPO22, stronger effect = lower value 0.764 | locus YJL092W, strain hpr5, stronger effect = lower value 0.946 | locus YJL129C, strain trk1, stronger effect = lower value 1.02 | locus YJL134W, strain LCB3, stronger effect = lower value 0.951 | locus YJL154C, strain vps35, stronger effect = lower value 0.955 | locus YKL068W, stronger effect = lower value 0.967 | locus YKL085W, strain MDH1 (second series), stronger effect = lower value 0.944 | locus YKL085W, strain MDH1, stronger effect = lower value 0.944 | locus YKR026C, strain gcn3, stronger effect = lower value 0.97 | locus YKR091W, strain srl3, stronger effect = lower value 0.97 | locus YLL001W, strain dnm1, stronger effect = lower value 0.903 | locus YLL026W, stronger effect = lower value 0.941 | locus YLL041C, strain sdh2, stronger effect = lower value 0.953 | locus YLR102C, strain apc9, stronger effect = lower value 0.961 | locus YLR113W, strain HOG1, stronger effect = lower value 1 | locus YLR342W, strain FKS1 (second series), stronger effect = lower value 0.923 | locus YLR342W, strain FKS1, stronger effect = lower value 0.975 | locus YLR357W, strain rsc2, stronger effect = lower value 0.995 | locus YLR384C, strain iki3, stronger effect = lower value 0.936 | locus YMR125W, strain sto1, stronger effect = lower value 0.959 | locus YMR129W, stronger effect = lower value 0.972 | locus YMR205C, strain PFK2, stronger effect = lower value 0.96 | [2] 0.677 | locus YNL183C, strain NPR1, stronger effect = lower value 0.836 | locus YNL322C, strain KRE1 (second series), stronger effect = lower value 0.965 | locus YNR049C, strain mso1, stronger effect = lower value 0.942 | locus YOL012C, strain htz1 0.695 | locus YOR080W, strain dia2, stronger effect = lower value 0.948 | locus YOR231W, strain MKK1, stronger effect = lower value 0.895 | locus YOR265W, strain rbl2, stronger effect = lower value 0.935 | locus YOR316C, strain cot1, stronger effect = lower value 0.941 | locus YPL078C, strain atp4, stronger effect = lower value 0.897 | locus YPL256C, strain CLN2, stronger effect = lower value 0.996 | locus YPR119W, strain clb2, stronger effect = lower value 0.931 | locus YPR141C, strain kar3, stronger effect = lower value 0.966
0.74 (active) and 0.875 (inactive): locus YHR030C, strain SLT2, stronger effect = lower value

O=C(O)c1cc(=O)cc(C(=O)O)[nH]1
inactive: locus YAL040C, strain CLN3, stronger effect = lower value 1.02 | locus YCL061C, strain MRC1 (second series), stronger effect = lower value 1.01 | locus YER002W, strain NOP16, stronger effect = lower value 1.04 | [1] 0.998 | [2] 1.01 | locus YNL175C, strain NOP13, stronger effect = lower value 0.999 | locus YNL197C, strain WHI3, stronger effect = lower value 1.03 | locus YNL224C, strain SQS1, stronger effect = lower value 1.01 | locus YOR083W, strain WHI5 (second series), stronger effect = lower value 1.02 | locus YPL055C, strain LGE1, stronger effect = lower value 1.01
